# Results taken from PubChem BioAssay (EPA / NIEHS).
# Results filed as inconclusive are left out. Active and inactive are the calls of the source. How the source made its calls, unless noted: active means hit-call score of the fitted dose curve at least 0.9, where 1 is the maximum; inactive means score below 0.9.
# What was measured:
# [1] = molecular target: CCAAT/enhancer-binding protein beta (Homo sapiens) (UniProt P17676); assay: ATG_C_EBP_CIS: Attagene CIS-FACTORIAL HepG2 Assay for human CCAAT/Enhancer Binding Protein (C/EBP) beta (AID 2282927); conditions: HepG2 Attagene cis-factorial transcription factor reporter; actives raise or lower the signal
# CCAAT/enhancer-binding protein beta (Homo sapiens), sequence (P17676 whole entry, looked up): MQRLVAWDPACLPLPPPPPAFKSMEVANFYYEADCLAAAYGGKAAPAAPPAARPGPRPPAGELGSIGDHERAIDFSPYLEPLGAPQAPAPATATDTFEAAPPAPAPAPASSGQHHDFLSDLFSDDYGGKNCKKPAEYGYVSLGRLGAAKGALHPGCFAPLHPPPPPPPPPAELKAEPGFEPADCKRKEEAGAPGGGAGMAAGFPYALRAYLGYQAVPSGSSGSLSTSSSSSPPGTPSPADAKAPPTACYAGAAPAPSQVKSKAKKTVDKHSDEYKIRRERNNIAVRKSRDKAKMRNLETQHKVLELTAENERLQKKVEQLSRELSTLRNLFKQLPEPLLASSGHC
# Procedure, shortened: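 Changes in reporter mRNA, rather than exogenous chimeric receptor activity, reflect native C/EBP signalling in transfected HepG2 cells dosed for 24 h; transcripts are detected by RT-PCR and capillary electrophoresis.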
# [2] = molecular target: Transcription factor E2F1 (Homo sapiens) (UniProt Q01094); assay: ATG_E2F_CIS: Attagene CIS-FACTORIAL HepG2 Assay for human E2F Transcription Factor 1 (AID 2282935); conditions: HepG2 Attagene cis-reporter, E2F reporter RNA transcripts; actives raise or lower the signal
# Procedure, shortened: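 Fluorescent RT-PCR products, digested with HpaI for 2 h at 37 C, are separated by capillary electrophoresis. Source RNA comes from transfected HepG2 cultures treated for 24 h.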
# [3] = molecular target: Hypoxia-inducible factor 1-alpha (Homo sapiens) (UniProt Q16665); assay: ATG_HIF1a_CIS: Attagene CIS-FACTORIAL HepG2 Assay for human Hypoxia Inducible Factor 1 (HIF1A) (AID 2282951); conditions: HepG2 Attagene cis-factorial HIF1a reporter transcription; actives raise or lower the signal
# Hypoxia-inducible factor 1-alpha (Homo sapiens), sequence (Q16665 whole entry, looked up): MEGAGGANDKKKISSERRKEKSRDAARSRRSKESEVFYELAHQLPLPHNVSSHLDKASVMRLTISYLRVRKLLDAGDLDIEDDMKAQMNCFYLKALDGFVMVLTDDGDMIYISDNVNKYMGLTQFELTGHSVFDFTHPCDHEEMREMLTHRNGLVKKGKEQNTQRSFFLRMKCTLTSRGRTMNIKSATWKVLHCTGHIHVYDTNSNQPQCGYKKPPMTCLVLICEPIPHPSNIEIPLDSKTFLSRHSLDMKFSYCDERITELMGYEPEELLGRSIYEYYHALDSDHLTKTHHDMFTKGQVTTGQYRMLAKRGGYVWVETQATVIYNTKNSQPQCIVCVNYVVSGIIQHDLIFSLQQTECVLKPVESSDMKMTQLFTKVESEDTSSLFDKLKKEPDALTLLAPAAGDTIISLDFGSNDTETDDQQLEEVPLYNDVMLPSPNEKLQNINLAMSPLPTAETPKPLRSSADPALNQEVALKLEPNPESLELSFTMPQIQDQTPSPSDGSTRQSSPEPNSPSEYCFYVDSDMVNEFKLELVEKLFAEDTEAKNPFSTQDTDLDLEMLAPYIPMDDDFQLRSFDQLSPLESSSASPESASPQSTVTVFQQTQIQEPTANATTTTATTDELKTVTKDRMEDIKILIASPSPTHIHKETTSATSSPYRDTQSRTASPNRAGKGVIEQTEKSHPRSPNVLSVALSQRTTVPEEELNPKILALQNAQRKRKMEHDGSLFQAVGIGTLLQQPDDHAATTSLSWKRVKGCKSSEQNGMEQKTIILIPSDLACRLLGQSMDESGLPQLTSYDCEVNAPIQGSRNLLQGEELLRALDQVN
# Procedure, shortened: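 Cis-element reporter constructs were transiently transfected into HepG2 cells, which were treated for 24 h; reporter RNA was reverse-transcribed, amplified, labelled and resolved by capillary electrophoresis.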
# [4] = molecular target: Hepatocyte nuclear factor 6 (Homo sapiens) (UniProt Q9UBC0); assay: ATG_HNF6_CIS: Attagene CIS-FACTORIAL HepG2 Assay for human Hepatocyte Nuclear Factor 6 (HNF6) (AID 2282952); conditions: HepG2 Attagene cis-factorial HNF6 reporter transcription; actives raise or lower the signal
# Hepatocyte nuclear factor 6 (Homo sapiens), sequence (Q9UBC0 whole entry, looked up, the tested form may be a part): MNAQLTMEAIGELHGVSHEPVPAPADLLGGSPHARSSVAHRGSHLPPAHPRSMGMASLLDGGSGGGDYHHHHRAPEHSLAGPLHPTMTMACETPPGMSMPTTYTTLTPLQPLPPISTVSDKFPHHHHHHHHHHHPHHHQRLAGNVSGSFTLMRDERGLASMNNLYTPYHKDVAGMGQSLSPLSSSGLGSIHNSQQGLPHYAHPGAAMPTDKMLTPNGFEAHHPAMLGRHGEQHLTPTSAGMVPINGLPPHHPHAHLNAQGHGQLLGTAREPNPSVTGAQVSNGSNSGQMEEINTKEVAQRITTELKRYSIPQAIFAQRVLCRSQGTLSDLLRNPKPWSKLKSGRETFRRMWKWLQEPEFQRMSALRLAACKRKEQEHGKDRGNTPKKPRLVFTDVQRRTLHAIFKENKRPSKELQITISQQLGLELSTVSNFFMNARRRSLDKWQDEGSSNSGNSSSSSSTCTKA
# Procedure, shortened: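 Readout: fluorescent reporter-transcript fragments resolved by capillary electrophoresis after RT-PCR, reflecting endogenous factor activity in transfected HepG2. Exposure 24 h. Gain or loss of signal fitted bidirectionally against DMSO.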
# [5] = ATG_PXRE_CIS: Attagene CIS-FACTORIAL HepG2 Assay for human Pregnane X Receptor Element (PXRE) (AID 2282957); conditions: HepG2 Attagene CIS-FACTORIAL PXRE reporter, mRNA; actives raise or lower the signal
# Procedure, shortened: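 Read-out: fluorescence of reporter-specific RT-PCR products resolved by capillary electrophoresis, fitted bidirectionally relative to DMSO. Human HepG2 liver cells carried transfected cis-promoter reporter units and were exposed to chemicals for 24 h.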
# [6] = molecular target: Transcription factor Sp1 (Homo sapiens) (UniProt P08047); assay: ATG_Sp1_CIS: Attagene CIS-FACTORIAL HepG2 Assay for human Specificity Protein 1 (Sp1) (AID 2282961); conditions: HepG2 Sp1 cis-reporter transcription, actives raise or lower the signal
# Transcription factor Sp1 (Homo sapiens), sequence (P08047 whole entry, looked up): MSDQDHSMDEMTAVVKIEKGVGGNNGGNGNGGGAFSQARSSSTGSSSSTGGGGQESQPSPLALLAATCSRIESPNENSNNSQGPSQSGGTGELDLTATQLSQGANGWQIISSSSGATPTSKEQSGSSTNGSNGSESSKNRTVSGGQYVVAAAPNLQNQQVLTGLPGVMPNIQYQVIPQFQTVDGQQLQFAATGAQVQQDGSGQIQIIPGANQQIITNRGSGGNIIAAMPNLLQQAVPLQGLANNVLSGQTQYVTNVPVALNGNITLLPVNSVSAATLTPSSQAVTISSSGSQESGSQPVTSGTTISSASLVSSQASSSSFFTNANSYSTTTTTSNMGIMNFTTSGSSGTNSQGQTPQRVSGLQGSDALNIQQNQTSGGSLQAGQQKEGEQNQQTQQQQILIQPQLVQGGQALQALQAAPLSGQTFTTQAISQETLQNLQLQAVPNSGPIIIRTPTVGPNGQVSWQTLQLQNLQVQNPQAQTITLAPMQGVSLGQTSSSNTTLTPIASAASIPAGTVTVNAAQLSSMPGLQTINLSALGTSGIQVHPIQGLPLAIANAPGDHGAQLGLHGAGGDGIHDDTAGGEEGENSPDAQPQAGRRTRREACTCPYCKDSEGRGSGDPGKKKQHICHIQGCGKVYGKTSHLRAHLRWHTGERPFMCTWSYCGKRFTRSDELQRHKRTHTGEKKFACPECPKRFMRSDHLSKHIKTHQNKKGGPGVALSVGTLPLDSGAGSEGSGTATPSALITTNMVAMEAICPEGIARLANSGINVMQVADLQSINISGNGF
# Procedure, shortened: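 Chemicals are dosed onto HepG2 cells transfected with multiple cis-promoter reporter constructs, and after 24 h reporter RNA is reverse-transcribed, PCR-amplified and resolved by capillary electrophoresis for fluorescence quantitation; activity is scored up or down against DMSO.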
# [7] = molecular target: Signal transducer and activator of transcription 3 (Homo sapiens) (UniProt P40763); assay: ATG_STAT3_CIS: Attagene CIS-FACTORIAL HepG2 Assay for human Signal Transducer and Activator of Transcription 3 (STAT3) (AID 2282963); conditions: HepG2, Attagene cis-factorial STAT3 reporter transcription; actives raise or lower the signal
# Signal transducer and activator of transcription 3 (Homo sapiens), sequence (P40763 whole entry, looked up): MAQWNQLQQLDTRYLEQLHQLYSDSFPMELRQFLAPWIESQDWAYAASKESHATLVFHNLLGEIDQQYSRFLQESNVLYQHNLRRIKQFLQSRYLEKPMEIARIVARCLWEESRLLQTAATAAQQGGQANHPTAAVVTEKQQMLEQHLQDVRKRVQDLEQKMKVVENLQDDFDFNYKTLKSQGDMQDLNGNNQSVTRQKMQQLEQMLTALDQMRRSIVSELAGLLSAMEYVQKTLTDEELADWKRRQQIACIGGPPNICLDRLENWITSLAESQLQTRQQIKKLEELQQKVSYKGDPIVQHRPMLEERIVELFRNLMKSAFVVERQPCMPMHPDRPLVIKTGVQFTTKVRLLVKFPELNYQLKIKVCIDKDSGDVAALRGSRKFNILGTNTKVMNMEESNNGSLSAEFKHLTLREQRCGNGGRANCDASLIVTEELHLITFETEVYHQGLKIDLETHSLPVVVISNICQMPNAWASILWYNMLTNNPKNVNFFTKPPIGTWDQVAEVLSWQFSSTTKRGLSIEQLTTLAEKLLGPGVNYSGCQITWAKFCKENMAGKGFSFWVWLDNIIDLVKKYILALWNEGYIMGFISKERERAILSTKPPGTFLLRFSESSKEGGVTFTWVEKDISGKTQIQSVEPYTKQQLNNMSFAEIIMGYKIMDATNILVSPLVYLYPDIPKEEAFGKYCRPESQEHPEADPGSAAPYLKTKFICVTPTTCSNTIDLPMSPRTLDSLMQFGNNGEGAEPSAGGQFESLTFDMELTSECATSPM
# Procedure, shortened: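 Cis-factorial format: endogenous transcription factors in HepG2 drive transfected reporter units. After 24 h treatment, reporter RNA was reverse-transcribed, amplified, FAM-labelled and HpaI-digested before CE analysis; activity scored in both directions against DMSO.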
# [8] = ATG_VDRE_CIS: Attagene CIS-FACTORIAL HepG2 Assay for human Vitamin D Receptor Element (VDRE) (AID 2282968); conditions: HepG2 VDRE cis-reporter transcription, actives raise or lower the signal
# Procedure, shortened: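 Measures endogenous factor activity through cis-element-driven reporter transcripts in transiently transfected HepG2. Cells are treated 24 h; reporter mRNA is quantified by RT-PCR and capillary electrophoresis; fitting is bidirectional.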
# [9] = molecular target: X-box-binding protein 1 (Homo sapiens) (UniProt P17861); assay: ATG_Xbp1_CIS: Attagene CIS-FACTORIAL HepG2 Assay for human X-box Binding Protein 1 (XBP1) (AID 2282972); conditions: HepG2 XBP1 cis-element reporter, Attagene multiplex; actives raise or lower the signal
# X-box-binding protein 1 (Homo sapiens), sequence (P17861 whole entry, looked up): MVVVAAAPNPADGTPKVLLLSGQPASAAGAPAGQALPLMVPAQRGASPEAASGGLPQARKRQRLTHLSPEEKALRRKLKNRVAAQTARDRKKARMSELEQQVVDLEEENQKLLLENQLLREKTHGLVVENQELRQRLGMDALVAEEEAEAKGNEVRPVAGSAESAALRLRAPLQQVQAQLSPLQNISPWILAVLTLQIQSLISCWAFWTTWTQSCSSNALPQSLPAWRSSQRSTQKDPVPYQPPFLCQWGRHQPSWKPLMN
# Procedure, shortened: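 Reporter transcripts were quantified by RT-PCR with fluorescent primer extension and capillary electrophoresis after 24 h chemical exposure. Cells: transiently transfected HepG2 carrying cis-regulated reporter constructs; data fitted bidirectionally relative to DMSO.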
# [10] = molecular target: Transcriptional activator Myb (Homo sapiens) (UniProt P10242); assay: ATG_Myb_CIS: Attagene CIS-FACTORIAL HepG2 Assay for human Myeloblastosis (Myb) Proto-Oncogene Transcription Factor (AID 2282986); conditions: HepG2 Attagene CIS-FACTORIAL Myb reporter transcription; actives raise or lower the signal
# Procedure, shortened: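 Using HepG2 liver cells bearing transiently transfected cis-promoter reporter constructs, the assay measures induction or loss of reporter mRNA after 24 hours of dosing. Detection used fluorescently labeled RT-PCR products separated by capillary electrophoresis.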
# [11] = ATG_NFI_CIS: Attagene CIS-FACTORIAL HepG2 Assay for human Nuclear Factor I (NFI) (AID 2282989); conditions: HepG2 cis-regulatory reporter, NFI response element transcription; actives raise or lower the signal
# Procedure, shortened: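 Transient MRTU transfection of HepG2 → 24 h chemical dosing → total RNA, oligo(dT) RT → PCR, 6-FAM primer extension, HpaI cut → capillary electrophoresis. Endpoint fitted bidirectionally relative to DMSO.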
# [12] = molecular target: Myc proto-oncogene protein (Homo sapiens) (UniProt P01106); assay: ATG_Myc_CIS: Attagene CIS-FACTORIAL HepG2 Assay for human Myelocytomatosis (Myc) Proto-Oncogene Transcription Factor (AID 2282990); conditions: HepG2, Attagene cis-reporter transcription factor activity; actives raise or lower the signal
# Myc proto-oncogene protein (Homo sapiens), sequence (P01106 whole entry, looked up): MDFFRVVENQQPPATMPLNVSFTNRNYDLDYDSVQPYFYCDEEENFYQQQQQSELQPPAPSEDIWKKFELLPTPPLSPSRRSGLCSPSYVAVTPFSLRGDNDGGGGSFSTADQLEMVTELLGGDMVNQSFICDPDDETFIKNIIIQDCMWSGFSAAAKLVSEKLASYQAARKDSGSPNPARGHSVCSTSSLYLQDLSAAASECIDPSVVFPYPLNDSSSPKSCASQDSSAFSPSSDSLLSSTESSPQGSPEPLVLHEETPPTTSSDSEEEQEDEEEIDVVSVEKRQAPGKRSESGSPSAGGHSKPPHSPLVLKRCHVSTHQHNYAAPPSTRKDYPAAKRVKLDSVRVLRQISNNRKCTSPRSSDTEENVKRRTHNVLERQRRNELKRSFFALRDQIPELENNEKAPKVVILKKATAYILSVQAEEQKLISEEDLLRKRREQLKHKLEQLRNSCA
# Procedure, shortened: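 Cells of the HepG2 human liver line bear multiple cis-driven reporter transcription units. Reporter mRNA after 24 h exposure is reverse-transcribed, amplified, labelled and resolved by capillary electrophoresis, with gain- or loss-of-signal fitting relative to DMSO.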
# [13] = ATG_NRF2_ARE_CIS: Attagene CIS-FACTORIAL HepG2 Assay for human Nuclear Factor Erythroid 2 Related Factor 2 (NFR2) response to Antioxidant Response Elements (ARE) (AID 2282992); conditions: HepG2 Attagene ARE/NRF2 reporter, transcription factor activity; actives raise or lower the signal
# Procedure, shortened: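 Endogenous transcription factor activity read out as reporter transcript levels (RT-PCR plus capillary electrophoresis, fluorescence) in transiently transfected HepG2 cells. Measured at 24 h after dosing; gain or loss of signal fitted versus DMSO.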
# [14] = molecular target: Cellular tumor antigen p53 (Homo sapiens) (UniProt P04637); assay: ATG_p53_CIS: Attagene CIS-FACTORIAL HepG2 Assay for human p53 Transcription Factor (AID 2282994); conditions: HepG2 p53 cis-element reporter, Attagene mRNA; actives raise or lower the signal
# Cellular tumor antigen p53 (Homo sapiens), sequence (P04637 whole entry, looked up): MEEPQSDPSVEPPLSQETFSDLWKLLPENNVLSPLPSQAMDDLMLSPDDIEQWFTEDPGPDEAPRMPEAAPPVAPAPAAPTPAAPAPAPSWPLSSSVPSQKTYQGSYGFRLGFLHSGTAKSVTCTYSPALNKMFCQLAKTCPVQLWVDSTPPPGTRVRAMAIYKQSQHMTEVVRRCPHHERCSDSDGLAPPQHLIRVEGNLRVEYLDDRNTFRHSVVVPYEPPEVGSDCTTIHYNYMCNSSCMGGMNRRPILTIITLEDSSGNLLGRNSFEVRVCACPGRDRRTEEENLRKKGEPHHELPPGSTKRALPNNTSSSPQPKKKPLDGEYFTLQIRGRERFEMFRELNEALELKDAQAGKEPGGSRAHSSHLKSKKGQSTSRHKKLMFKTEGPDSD
# Procedure, shortened: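 Endogenous p53 activity read in transiently transfected HepG2 from a cis-element-driven reporter transcript after 24 h exposure. RNA reverse-transcribed, PCR-amplified, fluorescently labelled and sized by capillary electrophoresis; gain or loss fitted against DMSO baseline.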
# [15] = molecular target: Cellular tumor antigen p53 (Homo sapiens) (UniProt P04637); assay: TOX21_p53_BLA_p2_ratio: Tox21 HCT-116 p53 Agonism Beta-lactamase Assay, Ratio, Phase 2 (AID 2283592; active means hit-call score of the fitted dose curve at least 0.9, where 1 is the maximum)
# Procedure, shortened: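 Readout: blue/green (460/530 nm) FRET emission ratio after 2 h CCF4-AM loading at room temperature, excitation 405 nm. HCT116 p53 bla cells, 16 h compound exposure at 37C, 5% CO2; agonist direction fitted against DMSO baseline.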
# [16] = molecular target: Heat shock factor protein 1 (Homo sapiens) (UniProt Q00613); assay: ATG_HSE_CIS: Attagene CIS-FACTORIAL HepG2 Assay for human Heat Shock Transcription Factor 1 (HSE) (AID 2282953); conditions: HepG2 HSE cis-reporter, Attagene RNA transcription; actives raise or lower the signal
# Heat shock factor protein 1 (Homo sapiens), sequence (Q00613 whole entry, looked up): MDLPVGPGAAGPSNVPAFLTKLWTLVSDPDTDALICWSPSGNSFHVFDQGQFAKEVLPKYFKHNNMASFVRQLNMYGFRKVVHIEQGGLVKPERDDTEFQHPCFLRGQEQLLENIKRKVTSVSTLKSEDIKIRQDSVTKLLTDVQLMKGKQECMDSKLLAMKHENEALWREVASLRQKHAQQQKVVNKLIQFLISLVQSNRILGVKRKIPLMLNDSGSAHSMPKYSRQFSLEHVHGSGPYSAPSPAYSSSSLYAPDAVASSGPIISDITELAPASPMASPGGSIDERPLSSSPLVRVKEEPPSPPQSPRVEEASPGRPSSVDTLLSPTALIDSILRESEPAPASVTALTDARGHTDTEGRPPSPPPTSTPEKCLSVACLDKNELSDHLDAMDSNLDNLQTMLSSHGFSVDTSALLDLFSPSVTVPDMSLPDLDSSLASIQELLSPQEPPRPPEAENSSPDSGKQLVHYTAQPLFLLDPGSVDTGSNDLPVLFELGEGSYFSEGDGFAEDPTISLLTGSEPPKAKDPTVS
# Procedure, shortened: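 HepG2, transient MRTU transfection, cis-promoter reporters (endogenous TF activity). 24 h compound. RNA → oligo(dT) RT → PCR → 6-FAM primer extension → HpaI cut → CE. Bidirectional fit vs DMSO.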
# [17] = ATG_Sox_CIS: Attagene CIS-FACTORIAL HepG2 Assay for human SRY-box transcription factor (SOX) (AID 2282960); conditions: HepG2 Attagene cis-factorial SOX reporter, mRNA; actives raise or lower the signal
# Procedure, shortened: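 Fluorescence-labelled cDNA fragments from reporter transcripts, sized by CE, give the signal. Cells: HepG2, transiently transfected with cis-regulated reporter units. Exposure 24 h; DMSO negative control; bidirectional curve fitting.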
# [18] = ATG_TAL_CIS: Attagene CIS-FACTORIAL HepG2 Assay for human TAL Basal Promoter (AID 2282966); conditions: HepG2 Attagene cis-factorial TAL promoter reporter; actives raise or lower the signal;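 further: background control endpoint measuring basal TAL promoter reporter mRNA not a specific factor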
# Procedure, shortened: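 HepG2, transient MRTU transfection, 24 h compound exposure; RNA → oligo(dT) RT → PCR → 6-FAM primer extension → HpaI digest → CE fluorescence. Bidirectional curve fit vs DMSO. Background-control readout.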
# [19] = ATG_M_06_TRANS: Attagene TRANS-FACTORIAL HepG2 Assay for M06 Transcription Factor (Internal Marker) (AID 2282983; active means hit-call score of the fitted dose curve at least 0.9, where 1 is the maximum); conditions: HepG2 Attagene TRANS M06 internal marker reporter
# Procedure, shortened: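 Read-out: fluorescent reporter cDNA fragments resolved by capillary electrophoresis after RT-PCR and HpaI cut. Source cells were HepG2 carrying transfected multi-reporter GAL4 constructs, dosed 24 h. Increase over DMSO control analysed.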
# [20] = ATG_GATA_CIS: Attagene CIS-FACTORIAL HepG2 Assay for human GATA Binding Protein (AID 2282944); conditions: HepG2 GATA cis-element reporter, Attagene multiplex mRNA; actives raise or lower the signal
# Procedure, shortened: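 Transient MRTU transfection, HepG2, 24 h compound exposure. Total RNA → oligo(dT) RT → PCR → 6-FAM primer extension → HpaI cut → CE. Bidirectional fit vs DMSO.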
smiles,measurement,setting,value
CCC(=O)OCc1ccc(OC)cc1,outcome,[1],inactive
same,outcome,[2],inactive
same,outcome,[3],inactive
same,outcome,[4],inactive
same,AC50,[5],29.7 µM (active)
same,outcome,[6],inactive
same,outcome,[7],inactive
same,outcome,[8],inactive
same,outcome,[9],inactive
same,outcome,[10],inactive
same,outcome,[11],inactive
same,outcome,[12],inactive
same,outcome,[13],inactive
same,outcome,[14],inactive
same,outcome,[15],inactive
CN1CCCC1,outcome,[1],inactive
same,outcome,[3],inactive
same,outcome,[4],inactive
same,outcome,[16],inactive
same,outcome,[17],inactive
same,outcome,[6],inactive
same,outcome,[7],inactive
same,outcome,[18],inactive
same,outcome,[8],inactive
same,outcome,[9],inactive
same,outcome,[19],inactive
same,outcome,[10],inactive
same,outcome,[11],inactive
same,outcome,[12],inactive
same,AC50,[13],26.2 µM (active)
same,outcome,[14],inactive
same,outcome,[15],inactive
Cc1cc2nc3c(=O)[nH]c(=O)nc-3n(C[C@H](O)[C@H](O)[C@H](O)CO)c2cc1C,outcome,[1],inactive
same,outcome,[20],inactive
same,outcome,[4],inactive
same,outcome,[16],inactive
same,outcome,[17],inactive
same,outcome,[6],inactive
same,outcome,[7],inactive
same,outcome,[18],inactive
same,outcome,[19],inactive
same,outcome,[10],inactive
same,outcome,[11],inactive
same,outcome,[12],inactive
same,outcome,[13],inactive
same,outcome,[14],inactive
same,outcome,[15],inactive
C=C1CC[C@H]2C[C@@H]1C2(C)C,outcome,[1],inactive
same,outcome,[2],inactive
same,outcome,[3],inactive
same,outcome,[4],inactive
same,outcome,[16],inactive
same,AC50,[5],11.5 µM (active)
same,outcome,[17],inactive
same,outcome,[6],inactive
same,outcome,[7],inactive
same,outcome,[18],inactive
same,outcome,[8],inactive
same,outcome,[19],inactive
same,outcome,[10],inactive
same,outcome,[11],inactive
same,AC50,[13],21.9 µM (active)
